The values that follow come from PubChem BioAssay AID652068 (The Scripps Research Institute Molecular Screening Center, 2013).

A word on the inhibition: it is the drop in the measured response relative to a control, in per cent.

Screen size: about 4,300 compounds; about 4,000 (93%) were called active. So high a share suggests a set chosen from earlier hits. A selection follows. A number with no mark means an inactive call.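 Rule for the calls: active = inhibition above its plate's cutoff, the mean test-well inhibition plus 3 SD (cut at about 4.8% in these data); inactive = the rest.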

The nature of this experiment: displacement of TO-PRO-1 from CAG DNA duplex, counter-screen for rCAG RNA repeat binder project, biochemical, fluorescence, TO-PRO-1 dye, d(CAG) DNA oligo (AID 652068).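 Note: 0% = DNA dye mix with DMSO and 100% = 100 µM mitoxantrone; hits displace the dye from DNA and so lower well fluorescence.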 Conditions: d(CAG) DNA oligo TO-PRO-1 dye displacement, at 3 µM, active compounds read high.
In the case of `COc1cccc(N2C(=O)NC(=O)/C(=C\c3ccc([N+](=O)[O-])s3)C2=O)c1`, the inhibition was 19.4% (active). The figure for `CC/C(=N\NC(=O)c1ccccc1O)c1c(O)n(Cc2ccccc2)c(=O)[nH]c1=O` is 36.7% (active); for `COc1ccc(N2C(=O)/C(=C/c3ccco3)C(=O)NC2=S)cc1` it is 61.4% (active). For the molecule `O=C1CC(=O)N(Cc2ccccc2)C(=O)N1CCCCCCN1C(=O)CC(=O)N(Cc2ccccc2)C1=O`, the inhibition is 22.6% (active).

With `COc1ccc2c(c1)[C@@]13CCCCC1[C@@H](C2)NCC3` (some centres not stated), the inhibition was -5.51%. Then `O=C1NC(=O)N(Cc2ccco2)C(=O)/C1=C\c1ccc(-c2ccc(F)cc2)o1`, with 13.1% (active).

Consider `O=C1NC(=O)N(c2ccccc2)C(=O)/C1=C/c1ccc([N+](=O)[O-])s1`, for which the inhibition is 25.7% (active).
